Data: PubChem BioAssay AID793 (The Scripps Research Institute Molecular Screening Center, 2007)
Screen size: about 140,000 compounds; about 1,400 (1%) were called active. This excerpt belongs to a sample that is enriched for actives. Unmarked numbers belong to inactive results. Cut-off read from the data, not from the text of the source: active = inhibition above about 17%; inactive = the rest.

These compounds were tested against Neuropeptide Y receptor type 2 (Homo sapiens) (UniProt P49146) (assay: NPY-Y2 receptor antagonists, primary screen, cell-based (AID 793;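 note: 0% = vehicle with agonist challenge and 100% = reference antagonist with challenge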)). Settings: NPY-Y2 expressing cells, antagonist mode; at 2.7 µM; active compounds read high.
Chain of Neuropeptide Y receptor type 2 (Homo sapiens) (P49146 whole entry, looked up): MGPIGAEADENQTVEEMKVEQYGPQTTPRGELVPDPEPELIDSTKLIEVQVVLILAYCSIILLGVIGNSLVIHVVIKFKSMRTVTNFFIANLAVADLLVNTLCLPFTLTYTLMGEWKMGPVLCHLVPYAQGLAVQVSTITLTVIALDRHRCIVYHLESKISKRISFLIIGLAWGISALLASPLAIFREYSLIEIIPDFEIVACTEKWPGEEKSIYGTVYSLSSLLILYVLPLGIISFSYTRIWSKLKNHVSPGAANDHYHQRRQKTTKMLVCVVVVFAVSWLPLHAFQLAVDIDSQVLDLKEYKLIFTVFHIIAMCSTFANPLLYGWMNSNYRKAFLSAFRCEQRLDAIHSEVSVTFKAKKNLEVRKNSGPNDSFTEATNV

Compared with `CN1CCN(C(=S)SCC(=O)Nc2ccc(Cl)cc2C(=O)c2ccccc2)CC1`, `O=C(CCNS(=O)(=O)c1ccccc1)Nc1ccc(Cl)cc1C(=O)c1ccccc1` is lower in inhibition: 6.46% for the first, 2.34% for the second.

Going from `CN1CCN(Cc2ccc(OC(F)(F)F)cc2)CC1` to `CCOC(=O)c1c(-c2ccccc2)oc2ccc(OC(=O)N(C)C)cc12`, the inhibition rises from 3.95% to 4.26%.

For `O=C(COC(=O)c1ccccc1)Nc1ccc(Cl)cc1C(=O)c1ccccc1`, the inhibition was 34.7% (active).
